In the library only some 3% were active in any assay of this set; here they are far more common.
mTORC1 inh: Acumen qHTS Assay for Inhibitors of the mTORC1 Signaling Pathway in MEF (Tsc2-/-, p53-/-) Cells: Sytravon; 44,000 compounds, 0.78% hits; Potency, µM (highest dose often 38.3 µM), inactives show at the highest dose activity change, negative = inhibition, hits mostly inhibitors; AID 493208, 2011; Tsc2-/- p53-/- MEF, phospho-rpS6 immunofluorescence/PI, 24 h;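 note: potency is the fitted concentration of half-maximal effect; plate controls were DMSO for no effect and rapamycin for full effect; nearly all actives have a fitted effect of over 50% in size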
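Immunofluorescence of rpS6 phosphorylation in Tsc2-/-, p53-/- MEFs after 24 h compound exposure, normalized to propidium iodide signal. Activity is expressed as % positive cells, thresholded with 7.5 nM rapamycin.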
SKOV3 invasion: Primary qHTS assay for Inhibitors of ovarian cancer metastasis using an organotypic tumor microenvironment (TME) model | 46,000 compounds, 0.1% hits | Potency, µM (top dose mostly 45.8 µM), for inactives: at the top dose activity change, negative = inhibition, hits mostly inhibitors | SKOV3ip1-GFP adhesion/invasion on 3D omental model, fluorescence | AID 1963576, 2024;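 note: potency is the fitted concentration of half-maximal effect; plate controls were DMSO wells for no effect and tomatine positive control wells for full effect; nearly all actives have a fitted effect of over 65% in size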
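Primary human omental fibroblast/mesothelial 3D culture pre-formed 48 h. SKOV3ip1-GFP cells added with compounds (0.36-46 umol/L), incubated 2 h RT/16 h 37 C, fixed; GFP cells quantified at 488/509 nm.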
p53null 32C tox: qHTS Screen for Compounds that Selectively Target Cancer Cells with p53 Mutations: Cytotoxicity of p53 Null Cells at the Permissive Temperature; H1299-neo p53 null cells, ATP luminescence, 24 h, 32C; Potency, µM (highest dose often 46.1 µM), for inactives: at the highest dose activity change, negative = cytotoxicity, hits mostly cytotoxic; 55,000 compounds, 0.62% hits;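 note: potency is the fitted concentration of half-maximal effect; 0% = DMSO only and -100% = full killing by 100 µM tamoxifen; nearly all actives have a fitted effect of over 55% in size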
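Cytotoxicity: H1299-neo (no p53), 32C, 24 h treatment. Concentrations up to 46 uM. Readout cellular ATP, luminescence. Normalization to DMSO basal and tamoxifen 100 uM maximal kill.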
S16 viability: Cell viability qHTS assay in S16 Pmp22-F2sN cells; S16 Pmp22-F2sN Schwann cells viability, CellTiter-Glo, 24 h; Potency, µM (doses to about 57.5 µM), inactives show top-dose activity change, negative = cytotoxicity, most hits filed as cytotoxic; 43,000 compounds, 0.48% hits; AID 1508642, 2021; note: potency is the fitted concentration of half-maximal effect; % is set by controls: 0 for no effect and ±100 for the full control effect; nearly all actives have a fitted effect of over 65% in size
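CellTiter-Glo counter-screen, qHTS, 1536-well. Cells: S16(c9) Pmp22-F2sN, 500-1,000/well in DMEM + 10% FBS. Cpd 23 nL pin transfer, 24 h, 37C/5% CO2. Read: luminescence, CCD imager.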
p53null 39C tox: qHTS Screen for Compounds that Selectively Target Cancer Cells with p53 Mutations: Cytotoxicity of p53 Null Cells at the Nonpermissive Temperature; H1299 p53-null (neo) cells, 39C, ATPlite viability, 24 h; Potency, µM (doses to about 46.1 µM), for inactives: at the highest dose activity, negative = cell killing, most hits filed as cytotoxic; 55,000 compounds, 0.97% hits; AID 904, 2007;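 note: potency is the fitted concentration of half-maximal effect; 0% = DMSO only and -100% = full killing by 100 µM tamoxifen; nearly all actives have a fitted effect of over 50% in size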
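Following overnight plating at 37C (600 cells/well), H1299-neo or H1299-p53A138V cells are dosed up to 46 uM. Incubation lasts 24 hr at 39C before ATP detection.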
PMP22 txn: Cell-based coincidence reporter assay to measure PMP22 gene transcription in S16 Pmp22-F2sN cells - Primary screen; 43,000 compounds, 2% hits; S16 Pmp22-F2sN Schwann cells (luciferase reporters placed in the Pmp22 gene), FLuc/NLuc coincidence luminescence, 24 h; Potency, µM (series often up to 57.5 µM), for the others: at the top dose activity change, negative = inhibition, most hits filed as inhibitors; AID 1508649, 2021; active = clear falling dose curves in both reporters; inconclusive = both reporters move, but less clearly or upward; inactive = either reporter flat; the % is the NLuc reporter signal; note: potency is the fitted concentration of half-maximal effect; % is set by controls: 0 for no effect and ±100 for the full control effect
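Transcriptional readout in edited S16(c9) cells: two luciferases reported from the Pmp22 locus, measured in turn after 24 h compound incubation.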
NLuc sat counter: Biochemical NLuc saturation counterscreen for small molecule modulators of PMP22 gene expression - Nano-Glo assay; shares compounds with PMP22 txn; Secreted NLuc enzyme (filtered S16 cell medium), Nano-Glo luminescence; Potency, µM (top dose mostly 57.5 µM), for the others: at the highest dose activity change, negative = inhibition, most hits filed as inhibitors; 690 compounds, 4% hits; note: potency is the fitted concentration of half-maximal effect; % is set by controls: 0 for no effect and ±100 for the full control effect
NLuc Km ctr: Biochemical coelenterazine-based NLuc counterscreen for small molecule modulators of PMP22 gene expression - Km assay | shares compounds with PMP22 txn | secreted NLuc enzyme, coelenterazine luminescence, Km conditions | Potency, µM (top dose mostly 57.5 µM), for inactives: top-dose activity change, negative = inhibition, actives largely listed as inhibitors | 690 compounds, 5% hits | AID 1508639, 2021; note: potency is the fitted concentration of half-maximal effect; % is set by controls: 0 for no effect and ±100 for the full control effect
FLuc counter: Biochemical FLuc counterscreen for small molecule modulators of PMP22 gene expression; shares compounds with PMP22 txn; purified P. pyralis FLuc, luminescence, 10 min; Potency, µM (doses to about 57.5 µM), inactives show top-dose activity, negative = inhibition, hits mostly inhibitors; 690 tested, under 10 active; note: % of control where 0% means no effect
Target sequence (P08659 whole entry, looked up): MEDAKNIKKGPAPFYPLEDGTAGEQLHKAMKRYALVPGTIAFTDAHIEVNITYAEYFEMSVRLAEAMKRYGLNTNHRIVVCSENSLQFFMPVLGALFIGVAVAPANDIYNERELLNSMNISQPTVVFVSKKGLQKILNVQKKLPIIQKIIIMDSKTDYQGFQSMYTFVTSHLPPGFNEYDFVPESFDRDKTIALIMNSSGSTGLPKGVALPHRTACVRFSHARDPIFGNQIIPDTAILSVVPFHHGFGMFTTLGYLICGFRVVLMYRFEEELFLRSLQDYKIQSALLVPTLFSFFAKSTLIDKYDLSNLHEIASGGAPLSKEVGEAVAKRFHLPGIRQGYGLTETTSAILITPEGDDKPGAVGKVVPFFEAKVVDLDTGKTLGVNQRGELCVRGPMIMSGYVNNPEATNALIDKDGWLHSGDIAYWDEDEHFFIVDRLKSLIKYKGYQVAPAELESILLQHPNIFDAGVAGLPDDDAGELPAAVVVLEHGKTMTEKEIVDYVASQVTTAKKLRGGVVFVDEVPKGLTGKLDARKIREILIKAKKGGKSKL
S16 viab conf: Cell viability qHTS assay in S16 Pmp22-F2sN cells - Confirmatory screen; shares compounds with PMP22 txn; S16 Schwann cells viability, CellTiter-Glo ATP luminescence, 24 h; Potency, µM (series often up to 57.5 µM), for inactives: at the top dose activity change, negative = viability loss, actives largely listed as cytotoxic; 690 compounds, 7% hits; note: potency is the fitted concentration of half-maximal effect; % is set by controls: 0 for no effect and ±100 for the full control effect
PMP22 txn cnf: Cell-based coincidence reporter assay to measure PMP22 gene transcription in S16 Pmp22-F2sN cells - Confirmatory screen | shares compounds with PMP22 txn | S16 Schwann cells Pmp22-F2sN, dual luciferase, 24 h | Potency, µM (doses to about 57.5 µM), inactives show at the top dose activity change, negative = inhibition, actives largely listed as inhibitors | 690 compounds, 22% hits | AID 1508646, 2021; active = clear falling dose curves in both reporters; inconclusive = both reporters move, but less clearly or upward; inactive = either reporter flat; the % is the FLuc reporter signal; note: potency is the fitted concentration of half-maximal effect
Active calls of the source: *; i = inactive; u = inconclusive; x = no result shown. Unless noted, calls come from the whole dose curve; as a rule, active = well fitted curve in the direction sought with a large enough effect; inconclusive = small, poorly fitted or top-dose-only effect, or another doubt; inactive = no such curve, though single readings can be large; an effect the other way counts as inactive or inconclusive.

SMILES	mTORC1 inh	SKOV3 invasion	p53null 32C tox	S16 viability	p53null 39C tox	PMP22 txn	NLuc sat counter	NLuc Km ctr	FLuc counter	S16 viab conf	PMP22 txn cnf
CCOc1ccc(CCNC(=O)c2c(C)oc3ncn(CC(C)C)c(=O)c23)cc1	4.8%	10.6%	-5.2%	2.0%	-28.6%	20µM*	u	1.7%	u	2.2%	-32.2%
Cc1ccc(-n2ncc3c(NC4CCCCC4)ncnc32)cc1C	10.2%	29.1%	-16.2%	11.3%	-4.0%	-8.6%	x	x	x	x	x
O=C(CSc1c2c(nc3ccc(Cl)cc13)CCCC2)NCc1ccccc1Cl	-2.0%	i	15.3%	22.4µM*	u	11.2µM*	u	u	-0.8%	26.8%	u
Cc1cccc(N2CCN(C(=O)c3cccc(-n4c(C)nc5cccnc54)c3)CC2C)c1 (stereo unspecified)	-0.3%	-3.7%	-1.2%	-19.7%	13.1%	u	x	x	x	x	x
CCOc1ccc(C2=CC(c3cccc(Br)c3)n3c(nc4ccccc43)N2)cc1Cl (stereo unspecified)	-7.1%	0.9%	-0.9%	-19.8%	10.1%	u	x	x	x	x	x
CCOc1ccc(-n2ccnc2SCC(=O)Nc2nc3ccc(C)cc3s2)cc1	-16.3%	3.7%	8.1%	2.9%	11.7%	8.91µM*	-1.6%	u	-6.5%	-1.0%	-20.9%
COc1ccc(-c2noc(CSc3nnc(-c4ccncc4)n3-c3cccc(C)c3)n2)cc1OC	1.4%	4.9%	-8.4%	-2.6%	u	10µM*	u	u	-11.8%	-16.0%	-57.3%

Compound activity as filed in PubChem.
